Experimental data published in PubChem BioAssay (NCI).
About 83,000 compounds went through this panel and 20% of them were active in at least one assay; those are over-represented in the sample as a whole.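 Values shown are percent growth following 48 h exposure of cells in 96-well plates to a single concentration of compound; below 10 was considered active.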 The source made the active and inactive calls.

Legend:
Assay in all cases: NCI-60 one-dose screen, 48 h (100 = growth as untreated, 0 = no growth, -100 = all killed)
Conditions in all cases: 10 µM unless noted
[1] = test system: HCT-15 colon
[2] = test system: HT29 colon
[3] = test system: SNB-75 CNS
[4] = test system: SNB-19 CNS
[5] = test system: U251 CNS
[6] = test system: PC-3 prostate
[7] = test system: SK-MEL-5 melanoma
[8] = test system: UACC-62 melanoma
[9] = test system: LOX IMVI melanoma
[10] = test system: SK-MEL-28 melanoma
[11] = test system: SK-MEL-2 melanoma
[12] = test system: EKVX NSCLC
[13] = test system: SN12C renal
[14] = test system: UO-31 renal
[15] = test system: TK-10 renal
[16] = test system: ACHN renal
[17] = test system: CAKI-1 renal
[18] = test system: A498 renal
[19] = test system: CCRF-CEM leukemia
[20] = test system: MOLT-4 leukemia

Measured: growth

C[C@H](NC(=O)[C@@H](C)N)[C@H](Oc1ccc2c(cnn2-c2ccc(F)cc2)c1)c1ccc2c(c1)OCCO2
active: [2] 2.47% | [7] -70% | [8] -22.3% | [9] -67.3% | [10] -66.7% | [20] 8.43%
inactive: [1] 34% | [3] 61.6% | [4] 65.9% | [5] 34.7% | [6] 44% | [11] 65.8% | [12] 43.5% | [13] 42.6% | [14] 18.5% | [15] 70.5% | [16] 59% | [17] 20.4% | [18] 91.2% | [19] 15.5%

Cn1c(=O)c2c(nc(NC3=NS(=O)(=O)c4ccccc43)n2CC(=O)N2CCc3ccccc32)n(C)c1=O
inactive: [1] 101% | [2] 101% | [3] 94.9% | [4] 101% | [5] 101% | [6] 104% | [7] 101% | [8] 97.6% | [9] 91.2% | [10] 105% | [11] 106% | [12] 102% | [13] 96.9% | [14] 75.9% | [15] 108% | [16] 102% | [17] 92.7% | [18] 58.9% | [19] 101% | [20] 112%

CCOC(=O)c1[nH]c(=O)c2c(C)nc(-c3ccccc3)cc2c1O
inactive: [1] 100% | [2] 113% | [3] 118% | [4] 104% | [5] 117% | [6] 72.1% | [7] 96.7% | [8] 109% | [9] 112% | [10] 105% | [11] 84.8% | [12] 98.8% | [13] 88.8% | [14] 90% | [15] 178% | [16] 110% | [17] 109% | [18] 72.6% | [19] 91.8% | [20] 98.1%

CN(C)c1ccc(/C=C/C(=O)c2ccc(-n3cc(CN4CCN(c5cc6c(cc5F)c(=O)c(C(=O)O)cn6C5CC5)CC4)nn3)cc2)cc1
active: [13] 8.77%
inactive: [1] 63.4% | [2] 28% | [3] 68.1% | [4] 31.6% | [5] 16.5% | [6] 57.4% | [7] 79% | [8] 55.8% | [9] 20.3% | [10] 68% | [11] 89% | [12] 87.6% | [14] 62.8% | [15] 85.1% | [16] 88.5% | [17] 36.9% | [18] 61.1% | [19] 20% | [20] 31.8%

COc1ccc(OC)c(-c2c(C#N)c(-c3cccs3)nc3c2c(-c2ccccc2)nn3-c2ccccc2)c1
inactive: [1] 104% | [2] 97.4% | [3] 89% | [4] 96.6% | [5] 100% | [6] 93.5% | [7] 102% | [8] 90.2% | [9] 104% | [10] 107% | [11] 107% | [12] 99.7% | [13] 99.3% | [14] 97.1% | [15] 108% | [16] 102% | [17] 91.9% | [18] 103% | [19] 99.7% | [20] 99.4%

CCC(C)N(c1ccc(Cl)cc1)c1nc(-c2ccc(Br)cc2)cs1 (stereo not given)
inactive: [1] 97.7% | [2] 106% | [3] 102% | [4] 105% | [5] 98% | [6] 99.9% | [7] 104% | [8] 87.2% | [9] 93.3% | [10] 111% | [11] 105% | [12] 80.2% | [13] 99.2% | [14] 81.3% | [15] 131% | [16] 96.4% | [17] 70.9% | [18] 94.7% | [19] 81.7% | [20] 82.7%

O=C(CCc1nnc(Cn2cnc3nc[nH]c3c2=O)o1)c1nc2ncccc2[nH]1
inactive: [1] 104% | [2] 92% | [3] 92.5% | [4] 94.6% | [5] 101% | [6] 105% | [7] 104% | [8] 94.3% | [9] 88.1% | [10] 111% | [11] 103% | [12] 102% | [13] 95.1% | [14] 80.8% | [15] 96.9% | [16] 105% | [17] 92.2% | [18] 94.8% | [19] 90.5% | [20] 103%

CCOC(=O)C1=NN(c2ccccc2)C(=O)/C1=C\N1C(=O)CC(=O)NC1=S
inactive: [1] 105% | [2] 99.7% | [3] 10.6% | [4] 97.4% | [5] 91% | [6] 96.4% | [7] 99.6% | [8] 87.5% | [9] 93.7% | [10] 114% | [11] 98% | [12] 103% | [13] 95.6% | [14] 77.4% | [15] 96% | [16] 101% | [17] 41.2% | [18] 104% | [19] 96.2% | [20] 99%

CCCCCCCCn1ccc2cc(NC(=O)Cn3cc(CN4CCCCC4)nn3)ccc21
active: [1] -40.7% | [2] -61.2% | [4] -49.2% | [5] -53.6% | [7] -93% | [8] -81.4% | [9] -80.3% | [10] -85.4% | [14] -96.6% | [17] -45% | [20] 8.5%
inactive: [3] 73.4% | [6] 54.6% | [11] 35.6% | [12] 85% | [13] 34.5% | [15] 75.7% | [16] 57.5% | [18] 97% | [19] 15.7%

COc1cc(-c2nc(SCCC(C)C)nc(Nc3ccccc3Cl)c2C#N)cc(OC)c1OC
inactive: [1] 93% | [2] 89.1% | [3] 89.3% | [4] 98.9% | [5] 106% | [6] 81.4% | [7] 89.2% | [8] 81% | [9] 101% | [10] 98.8% | [11] 101% | [12] 93.3% | [13] 90% | [14] 69.7% | [15] 125% | [16] 97.1% | [17] 78.9% | [18] 85.3% | [19] 92.1% | [20] 87.4%

C=C1C(=O)O[C@H]2[C@H]1CC/C(COC(=O)N[C@H]1C[C@H](O[C@H]3C[C@](O)(C(=O)CO)Cc4c(O)c5c(c(O)c43)C(=O)c3c(OC)cccc3C5=O)O[C@@H](C)[C@H]1O)=C\CC[C@@]1(C)O[C@@H]21
active: [9] 0.614% | [10] 9.44% | [19] -18.2% | [20] -5.6%
inactive: [1] 99.2% | [2] 25.2% | [3] 56.4% | [4] 68.4% | [5] 45.3% | [6] 78% | [7] 68.3% | [8] 34.6% | [11] 85.5% | [12] 103% | [13] 34.9% | [14] 83.1% | [15] 64.9% | [16] 88.9% | [17] 61.7% | [18] 70.5%

N=C(N)c1ccc(-c2ccc(-c3ccc(F)cc3)o2)o1
inactive: [3] 20% | [4] 26.7% | [6] 19.3% | [7] 21.7% | [8] 57.5% | [10] 65.1% | [11] 35.6% | [12] 47.5% | [13] 37.4% | [14] 15.5% | [15] 49.9% | [16] 27.2% | [17] 31.3% | [18] 37.1%
active: [1] -0.304% | [2] -20.3% | [5] -11.7% | [9] -61.6% | [19] 2.36% | [20] 8.09%

COc1cnc2c(c1)C(=O)c1c-2n(CCCNCCO)c(=O)c2ccncc12
active: [2] 3.25% | [4] 7.52% | [5] 0.604% | [6] 6.97% | [7] -78.4% | [8] -49.1% | [9] -40.5% | [10] -13.1% | [11] -2.38% | [13] 4.98% | [14] -19.8% | [16] -49.8% | [18] -33.3% | [20] -7.69%
inactive: [1] 23.1% | [3] 12.1% | [12] 19.7% | [15] 15.9% | [17] 28.7% | [19] 11.1%

N#C/C(=C/c1ccc([N+](=O)[O-])cc1)n1nnc2cc(F)c(F)cc21
active: [1] -7.15%
inactive: [2] 69.4% | [3] 74.9% | [4] 73.7% | [5] 59% | [6] 52.5% | [7] 88.6% | [8] 57.2% | [9] 42.4% | [10] 97.6% | [11] 75.6% | [12] 103% | [13] 61.1% | [14] 64.7% | [15] 24.5% | [16] 36.2% | [17] 71.2% | [18] 75.3% | [19] 15.1% | [20] 38.6%

CCOC(=O)c1c(C)nc2c(c1N)CC(=O)N2Cc1cc(F)cc(Cl)c1
inactive: [1] 80.5% | [2] 77.1% | [3] 71.6% | [4] 100% | [5] 90.8% | [6] 77.9% | [7] 74.9% | [8] 78% | [9] 96.5% | [10] 105% | [11] 118% | [12] 85.3% | [13] 93.2% | [14] 84.6% | [15] 92.1% | [16] 88.2% | [17] 75.8% | [18] 76.7% | [19] 95.2% | [20] 95.9%
